Laboratory results from PubChem BioAssay (NCI).
About 83,000 compounds went through this panel and 20% of them were active in at least one assay; those are over-represented in the sample as a whole.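 Treatment: one concentration, 48 hours, 96-well format. Scoring: percent growth, with anything below 10 considered active.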 Values without a mark were called inactive. Active and inactive are the calls of the source.

Test system: HCC-2998 colon
Assay: NCI-60 one-dose screen, 48 h (100 = growth as untreated, 0 = no growth, -100 = all killed)
Conditions: 10 µM unless noted

Row | Structure (SMILES) | growth
1 | CNC(=O)c1cc(Oc2ccc3nc(NC(=O)Nc4ccc(F)cc4F)sc3c2)ccn1 | 88.1%
2 | CCOC(=O)c1c2c(n3ccc(NC(=O)CCN4CCCC4)cc13)C(=O)c1ncccc1C2=O | -83.5% (active)
3 | CNC(=O)c1cc(Oc2ccc3nc(NC(=O)c4cc(C(F)(F)F)cc(C(F)(F)F)c4)sc3c2)ccn1 | 35.2%
4 | CC(=O)CC(=O)c1ccccc1.[Cu+2] | 107%
5 | O=c1c2cccc3c(N4CCOCC4)ccc(c32)c2nc3ccccc3n12 | 73.2%
6 | CN(C)C(=O)OCc1ccc2c(Cl)cc(Cl)c(O)c2n1 | 61.8%
7 | COc1ccc(-c2ccc(-c3ccc(C(=N)N)nc3)s2)cc1 | -44.9% (active)
8 | CN1CCN(c2ccc(Nc3ncc4[nH]c(=O)n(Cc5ccccc5N)c4n3)cc2)CC1 | 96.4%
9 | NC(=N\N=C/c1ccc(Cl)cc1Cl)/C(N)=N\N=C/c1ccc(Cl)cc1Cl | 88.8%
10 | C=C1C(=O)O[C@H]2[C@H]1CC/C(COC(=O)NCc1ccc(Cn3c(=O)sn(CCCC)c3=O)cc1)=C\CC[C@@]1(C)O[C@@H]21 | 97.7%
11 | FC(F)(F)c1cccc(-c2nnn(Cc3cc(-c4cccc(Cl)c4)no3)n2)c1 | 103%
12 | O=C(c1ccc(F)cc1)C1CCN(CCn2c(=O)[nH]c3ccccc3c2=O)CC1 | 105%
13 | Cc1ccc(C2(C)NC(=O)N(CC(=O)Nc3cccc(C)c3)C2=O)cc1 (configuration not stated) | 102%
14 | COc1ccc(C(=O)C2OC3=C(C(=O)CC(C)(C)C3)C2c2cccc(Oc3ccccc3)c2)cc1 (configuration not stated) | 113%
15 | CC1(C)C2=C(C(=O)N1Cc1ccccc1)C(c1ccco1)N(C(=O)C1CCC1)CCN2 (configuration not stated) | 98.4%
16 | COc1ccc(Nc2nccc(Nc3ccc4[nH]ncc4c3)n2)cc1 | 63.4%
17 | Cc1nn(-c2ccccc2)c(Oc2ccccc2)c1/C=N/NC(=O)Cn1c(=O)sc2ccccc21 | 72.2%
18 | CCN1C(=O)N(CC)C2C1NC(=S)N2/N=C/C=C/c1cccs1 (configuration not stated) | 16.4%
19 | O=C(Nc1ncc(Cc2ccc(Cl)cc2)s1)c1ccc2c(c1)OCCO2 | 23.2%

Row | Structure (SMILES) | growth
20 | CN(C)CCOc1nc2c3cc([N+](=O)[O-])ccc3nn2c2ccccc12 | 54.6%
21 | CCN(CC)CCCC(Nc1c2ccc(Cl)cc2nc2ccc(OC)cc12)c1ccncc1 (configuration not stated) | 71%
22 | CCOC(=O)c1cnc2sc(-c3ccc(OC)cc3)nc2c1Cl | 114%
23 | COc1ccc2c(O)cc3c(c2c1)[C@H](CCl)CN3C(=O)c1cc2cc(NC(=O)CCN3CCOCC3)ccc2[se]1 | -88.3% (active)
24 | Oc1ccc(Cc2ccc(O)c3ncccc23)c2cccnc12 | 19.2%
25 | CO[C@]12C=C/C(=C(/C(=O)OCc3cccnc3)C(=O)CCCCCCCC[C@]3(OC)C=C/C(=C(/C(=O)OCc4cccnc4)C(=O)CCCCCCCC1)O3)O2 | -90.6% (active)
26 | CC(C)=CCC[C@](C)(O)C1CC[C@]2(C)[C@@H]1CC[C@@H]1[C@@]3(C)CC/C(=N\OCCC#N)C(C)(C)[C@@H]3CC[C@]12C (some centres not stated) | 84.5%
27 | Cn1cc(-c2ccc3c(Nc4cccc(NC(=O)Nc5cccc(F)c5)c4)ncnc3c2)cn1 | 83.3%
28 | O=c1oc2ccccc2cc1-c1nn(-c2ccccc2)cc1/C=N/Nc1nc(-c2ccccc2)c(N=Nc2ccccc2)s1 | 85.6%
29 | C=C(CNCCO)[C@@H]1CC[C@]2(CO)CC[C@]3(C)[C@H](CC[C@@H]4[C@@]5(C)CCC(NCCO)C(C)(C)[C@@H]5CC[C@]43C)[C@@H]12 (some centres not stated) | 71.7%
30 | COc1cccc(-c2cc(-c3ccc(Nc4nc(Nc5ccc(Cl)cc5)nc(Nc5ccc(Cl)cc5)n4)cc3)nc(N)c2C#N)c1 | -29.9% (active)
31 | CC(C)C(=O)Nc1ncc(C(=O)NCCN(Cc2ccccc2)C(=O)c2ccc(S(=O)(=O)Nc3ccccc3)cc2)s1 | 106%
32 | CN1CCN(Cc2ccc(NC(=O)c3cncc(C#Cc4cnc(N)c5ccc(C#N)cc45)c3)cc2C(F)(F)F)CC1 | 32.6%
33 | COc1ccc2c(c1)c(-c1nc(-c3cn(C)c4ccncc34)cs1)cn2C | -54.1% (active)
34 | Cn1ccnc1C(=O)/C=C/c1ccc(CC(=O)Nc2cc(F)c(F)c(F)c2)cc1 | 4.93% (active)
35 | Cc1ccc(Nc2cc(N)nc(N)n2)cc1 | 96%
36 | Cc1nc2ccccc2c(/C=C/c2ccc(Cl)cc2)c1C(=O)/C=C/c1ccccc1 | -12% (active)
37 | NS(=O)(=O)Oc1cccc(-c2nc3sccn3c2-c2ccccc2)c1 | 87.4%

Test system: KM12 colon
Assay: as above
Conditions: 10 µM unless noted

Row | Structure (SMILES) | growth
38 | CNC(=O)c1cc(Oc2ccc3nc(NC(=O)Nc4ccc(F)cc4F)sc3c2)ccn1 | 72.6%
39 | CCOC(=O)c1c2c(n3ccc(NC(=O)CCN4CCCC4)cc13)C(=O)c1ncccc1C2=O | -89.4% (active)
40 | CNC(=O)c1cc(Oc2ccc3nc(NC(=O)c4cc(C(F)(F)F)cc(C(F)(F)F)c4)sc3c2)ccn1 | 15.5%
41 | CC(=O)CC(=O)c1ccccc1.[Cu+2] | 98.2%
42 | O=c1c2cccc3c(N4CCOCC4)ccc(c32)c2nc3ccccc3n12 | 78.1%
43 | CN(C)C(=O)OCc1ccc2c(Cl)cc(Cl)c(O)c2n1 | 35.4%
44 | COc1ccc(-c2ccc(-c3ccc(C(=N)N)nc3)s2)cc1 | -73.7% (active)
45 | CN1CCN(c2ccc(Nc3ncc4[nH]c(=O)n(Cc5ccccc5N)c4n3)cc2)CC1 | 101%
46 | NC(=N\N=C/c1ccc(Cl)cc1Cl)/C(N)=N\N=C/c1ccc(Cl)cc1Cl | 84%
47 | C=C1C(=O)O[C@H]2[C@H]1CC/C(COC(=O)NCc1ccc(Cn3c(=O)sn(CCCC)c3=O)cc1)=C\CC[C@@]1(C)O[C@@H]21 | 101%
48 | FC(F)(F)c1cccc(-c2nnn(Cc3cc(-c4cccc(Cl)c4)no3)n2)c1 | 102%
49 | O=C(c1ccc(F)cc1)C1CCN(CCn2c(=O)[nH]c3ccccc3c2=O)CC1 | 104%
50 | Cc1ccc(C2(C)NC(=O)N(CC(=O)Nc3cccc(C)c3)C2=O)cc1 (configuration not stated) | 96.6%
51 | COc1ccc(C(=O)C2OC3=C(C(=O)CC(C)(C)C3)C2c2cccc(Oc3ccccc3)c2)cc1 (configuration not stated) | 94.6%
52 | CC1(C)C2=C(C(=O)N1Cc1ccccc1)C(c1ccco1)N(C(=O)C1CCC1)CCN2 (configuration not stated) | 101%
53 | COc1ccc(Nc2nccc(Nc3ccc4[nH]ncc4c3)n2)cc1 | 10%
54 | Cc1nn(-c2ccccc2)c(Oc2ccccc2)c1/C=N/NC(=O)Cn1c(=O)sc2ccccc21 | 56%
55 | CCN1C(=O)N(CC)C2C1NC(=S)N2/N=C/C=C/c1cccs1 (configuration not stated) | 18.5%
56 | O=C(Nc1ncc(Cc2ccc(Cl)cc2)s1)c1ccc2c(c1)OCCO2 | 12.7%
57 | C#Cc1ccc(NC(=O)Cc2ccc(/C=C/C(=O)c3nccn3C)cc2)cc1 | 25.6%

Row | Structure (SMILES) | growth
58 | CN(C)CCOc1nc2c3cc([N+](=O)[O-])ccc3nn2c2ccccc12 | 41.9%
59 | CCN(CC)CCCC(Nc1c2ccc(Cl)cc2nc2ccc(OC)cc12)c1ccncc1 (configuration not stated) | 69.1%
60 | CCOC(=O)c1cnc2sc(-c3ccc(OC)cc3)nc2c1Cl | 90.7%
61 | COc1ccc2c(O)cc3c(c2c1)[C@H](CCl)CN3C(=O)c1cc2cc(NC(=O)CCN3CCOCC3)ccc2[se]1 | -57.4% (active)
62 | Oc1ccc(Cc2ccc(O)c3ncccc23)c2cccnc12 | 15.8%
63 | CO[C@]12C=C/C(=C(/C(=O)OCc3cccnc3)C(=O)CCCCCCCC[C@]3(OC)C=C/C(=C(/C(=O)OCc4cccnc4)C(=O)CCCCCCCC1)O3)O2 | -86.5% (active)
64 | CC(C)=CCC[C@](C)(O)C1CC[C@]2(C)[C@@H]1CC[C@@H]1[C@@]3(C)CC/C(=N\OCCC#N)C(C)(C)[C@@H]3CC[C@]12C (some centres not stated) | 84.7%
65 | Cn1cc(-c2ccc3c(Nc4cccc(NC(=O)Nc5cccc(F)c5)c4)ncnc3c2)cn1 | 20.4%
66 | O=c1oc2ccccc2cc1-c1nn(-c2ccccc2)cc1/C=N/Nc1nc(-c2ccccc2)c(N=Nc2ccccc2)s1 | 44.7%
67 | CCCNNC(=O)c1ccc(CNC(=O)/C=C/c2ccccc2)cc1 | 47.1% [2.5 µM]
68 | C=C(CNCCO)[C@@H]1CC[C@]2(CO)CC[C@]3(C)[C@H](CC[C@@H]4[C@@]5(C)CCC(NCCO)C(C)(C)[C@@H]5CC[C@]43C)[C@@H]12 (some centres not stated) | 63.4%
69 | COc1cccc(-c2cc(-c3ccc(Nc4nc(Nc5ccc(Cl)cc5)nc(Nc5ccc(Cl)cc5)n4)cc3)nc(N)c2C#N)c1 | 46.7%
70 | CC(C)C(=O)Nc1ncc(C(=O)NCCN(Cc2ccccc2)C(=O)c2ccc(S(=O)(=O)Nc3ccccc3)cc2)s1 | 105%
71 | CN1CCN(Cc2ccc(NC(=O)c3cncc(C#Cc4cnc(N)c5ccc(C#N)cc45)c3)cc2C(F)(F)F)CC1 | -85.1% (active)
72 | COc1ccc2c(c1)c(-c1nc(-c3cn(C)c4ccncc34)cs1)cn2C | -53.1% (active)
73 | O=C(OCC(O)(CO)C(=O)NC12CC3CC(CC(C3)C1)C2)c1ccc(Cl)cc1 (configuration not stated) | 103%
74 | Cn1ccnc1C(=O)/C=C/c1ccc(CC(=O)Nc2cc(F)c(F)c(F)c2)cc1 | 9.05% (active)
75 | Cc1ccc(Nc2cc(N)nc(N)n2)cc1 | 95.5%
76 | Cc1nc2ccccc2c(/C=C/c2ccc(Cl)cc2)c1C(=O)/C=C/c1ccccc1 | 10.7%
77 | NS(=O)(=O)Oc1cccc(-c2nc3sccn3c2-c2ccccc2)c1 | 48.4%
